# S2 tox: cell viability loss in ATXN counter-screen | 400,000 tested, 0.49% active | Potency, µM (top dose mostly 56.7 µM), most hits filed as cytotoxic | S2 cells (HEK-293 line with an ATXN2-luciferase reporter) viability, CellTiter-Fluor protease fluorescence, 24 h; further: nearly all actives have a fitted effect of over 40% in size
# A549 viability: kills or reduces viability of A549 cells in Nrf2 counter-screen. Potency, µM (series often up to 46 µM), for the others: at the top dose activity change, negative = cytotoxicity, actives largely listed as inhibitors. A549 ARE-Fluc cells, CellTiter-Fluor viability, 18-24 h. AID 504648. 390,000 tested, 0.16% active; further: on the % scale 0 is the no-effect control and ±100 the full control effect
#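 A549 ARE-Fluc cells in 5% FBS OPTI-MEM, 5000 cells/well, rested 2 h then exposed to compounds in concentration-response for 18-24 h at 37 °C. Viability by CellTiter-Fluor fluorescence (Ex 405/Em 525) after 30 min; luciferase luminescence (BugLite, 15 min, RT) read afterwards.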
# ATXN2 expr inh: reduces ATXN2 reporter expression in HEK-293 cells | 360,000 tested, 0.72% active | HEK-293 ATXN2-luciferase reporter, luminescence, 24 h | Potency, µM (series often up to 57 µM), without a hit: at the top dose activity change, negative = inhibition, usual class: inhibitors; further: on the % scale 0 is the no-effect control and ±100 the full control effect; nearly all actives have a fitted effect of over 55% in size
#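 ATXN2-luciferase reporter cells (luciferase flanked by upstream and downstream ATXN2 gene portions) were treated 24 h at 37 °C with compounds at up to 57 uM. SteadyGlo luminescence gave expression; GF-AFC fluorescence gave viability.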
# HepG2 tox: counter-screen for TGF-b inhibitors: cytotoxicity in HepG2 cells; HepG2 CAGA-GFP viability, ATP luminescence, 18 h; Potency, µM (series often up to 46.1 µM), for inactives: top-dose activity change, negative = cytotoxicity, actives largely listed as cytotoxic; 410,000 tested, 0.76% active; AID 588856
#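 HepG2 CAGA-GFP cells (1000/well, DMEM with 1% FBS) received compound, then TGF-beta at 500 pg/mL final, and were incubated 18 hours at 37 degrees C. Viability was read by CellTiter-Glo luminescence. Media-only wells were set as complete cell-killing and DMSO as no toxicity.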
# Nrf2 inh: blocks Nrf2 signaling; Potency, µM (series often up to 46 µM), for inactives: at the top dose activity change, negative = inhibition, actives largely listed as inhibitors; 360,000 tested, 2.1% active; A549 ARE-Fluc reporter, luciferase luminescence, 18-24 h; further: on the % scale 0 is the no-effect control and ±100 the full control effect; nearly all actives have a fitted effect of over 60% in size
#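 Nrf2 activity is the BugLite luminescence, read 15 min after reagent at room temperature, following CellTiter-Fluor cytotoxicity readout (30 min, 37C). Compound titrations were applied for 18-24 h to 5000 A549 ARE_Fluc cells/well in 5% FBS OPTI-MEM.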
# TGFb SMAD3 inh: blocks TGF-b signaling; HepG2 CAGA-GFP TGF-b/SMAD3 reporter, GFP fluorescence, 18 h; TGF-beta stimulated, 500 pg/mL final; Potency, µM (highest dose often 46.1 µM), inactives show top-dose activity, negative = inhibition, usual class: inhibitors; 410,000 tested, 1.2% active; AID 588855; further: on the % scale 0 is the no-effect control and ±100 the full control effect; nearly all actives have a fitted effect of over 65% in size
#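 Cell-based qHTS in HEPG2 carrying a CAGA-GFP Smad reporter; compounds added before 500 pg/mL final TGF-beta, 18 h incubation at 37 degrees C, GFP fluorescence quantified per cell by imaging cytometry.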
# An asterisk follows results filed as active; i = inactive; u = inconclusive; x = no result shown; ! = not confirmed by another sample; [ ] = dose if it differs, or a comment. This is a sample that favours compounds with a hit; in the whole collection about 3.8% have one here. The call rests on the fitted dose curve; in most records, active means well fitted curve in the direction sought with a large enough effect; inconclusive means small, poorly fitted or top-dose-only effect, or another doubt; inactive means no such curve, though single readings can be large; an effect the other way counts as inactive or inconclusive. Potency means the concentration at half of the fitted maximal effect.
SMILES,S2 tox,A549 viability,ATXN2 expr inh,HepG2 tox,Nrf2 inh,TGFb SMAD3 inh
COc1cccc(NC(=O)C2CCCN(c3ncnc4onc(C)c34)C2)c1 (centres undefined),i,-7%,-14%,-22%,u,u
Cc1ccccc1NC(=O)CSc1cn(CC(=O)N2CCCC2)c2ccccc12,i,2%,-3%,3%,x,-11%
O=S(=O)(NCC(Nc1ccc(Cl)cc1)c1ccccc1)c1ccccc1 (centres undefined),x,u,u,16µM*!,u,u
CCc1nc2ccc(C(=O)Nc3ccc4c(c3)OCC(=O)N4)cn2c1N(CC)Cc1cccc(Br)c1,40µM*,x,u,-19%,x,u
Cc1cc(C)c2nc(N(Cc3cccnc3)C(=O)Cc3ccccc3)sc2c1,x,-10%,x,4%,x,0%
COc1nccnc1NS(=O)(=O)c1ccc(N=Cc2c(C)[nH]n(-c3ccccc3)c2=O)cc1,i,0%,-11%,4%,12%,-2%
CCOC(=O)C1=C(c2ccccc2)Nc2ncnn2C1c1ccc(C(=O)O)cc1 (centres undefined),i,2%,0%,-15%,0%,-3%
Cc1ccc(Cn2c(Cc3ccccc3)nc3ccccc32)cc1,u,11%,u,16µM*!,u,u
Oc1ccccc1N=Cc1c(O)ccc2oc3c(c12)CCCC3,u,-19%,x,-121%,u,13µM*
COc1ccc(C(=O)N/N=C/c2ccc(N(C)c3ccccc3)cc2)cc1,i,-2%,27µM*,-17%,u,0%
CC(C)n1c(SCC(=O)Nc2nc3c(s2)CCCC3)nc2c1c(=O)n(C)c(=O)n2C,i,-16%,-31%,-3%,23µM*,-15%
CCOC(=O)c1cnc(-n2nc(C)cc2C)nc1Nc1ccc(OC)cc1,i,x,1%,1%,u,-9%
Cc1ccc(S(=O)(=O)NCC(=O)N/N=C/c2ccccc2O)cc1,i,9%,14µM*,-7%,5%,2%
CCOC(=O)c1ccccc1NC(=O)c1sc2ncn(Cc3cccc(F)c3)c(=O)c2c1C,u,5%,2%,-16%,x,0%
CC(C)CCN(C(=S)NC(=O)C1CCCCC1)c1c(N)n(Cc2ccccc2)c(=O)[nH]c1=O,i,0%,-11%,-8%,15%,-6%
Cc1ccc(-c2csc3nnc(SCC(=O)Nc4nsc(-c5ccccc5)n4)n23)cc1,i,1%[1.84 µM],-9%,-27%,21µM*,-22%
O=C1CC(c2ccc(Cl)cc2)Sc2nc(-c3ccc(F)cc3)nn21 (centres undefined),i,9%,-6%,11%,11%,3%
COc1ccc(N2CCN(c3nc(NCCc4ccc(OC)c(OC)c4)nc(OC)n3)CC2)cc1,u,-12%[1.84 µM],28µM*,-72%,u,u
CN(C)N=Nc1ccc(/C=C2\C=Cc3ccccc32)cc1,x,x,x,4%,x,-3%
Cc1ccc(S(=O)(=O)NCCc2cn3nc(C)c(C)nc3n2)cc1C,x,6%,23%,12%,-9%,3%
COc1ccc(-c2cc(C(=O)NCCc3ccccc3)c3c(-c4ccc(Cl)cc4)[nH]nc3n2)cc1,u,u,-10%,-2%,23µM*,-24%
COc1ccccc1CN(C)C(=O)c1ccc(S(=O)(=O)Nc2c(C)n(C)n(-c3ccccc3)c2=O)cc1,i,2%,-10%,-4%,-10%,0%
Cc1ccccc1-c1n[nH]nc1C1=CC(=O)C[C@H](c2ccc(F)cc2)C1,i,x,-30%,-79%,x,u
O=C(NCCc1csc(-c2ccc(C(F)(F)F)cc2)n1)c1ccc(F)c(F)c1,u,8%,20µM*,-74%,x,11µM*
Cn1nc(C(=O)NCc2ccccn2)c2ccccc2c1=O,i,-5%,5%,-14%,5.8µM*,9%
SMILES,S2 tox,A549 viability,ATXN2 expr inh,HepG2 tox,Nrf2 inh,TGFb SMAD3 inh
CCOc1ccc(S(=O)(=O)NC(C)(C)C)cc1-c1nc2c(C(C)(C)C)nn(C)c2c(=O)[nH]1,i,u,u,-53%,21µM*,u
Cc1cc(/C=N/NC(=O)c2ccc(O)cc2)c(C)n1CC(C)C,i,-2%,11%,-13%,u,7%
CCn1c(C(=O)N(C2CC2)C2CC2)cc2c3c(ncn3C)c(Nc3cc(C)n(C)n3)nc21,x,x,-1%,x,x,x
CCN(CC)S(=O)(=O)c1ccc(C(=O)Nc2nnc(CSC)o2)cc1,i,1%,6%,1%,5%,3%
COc1ccc(C(CC(=O)NCc2ccco2)c2ccc(F)cc2)cc1 (centres undefined),x,-18%,x,-12%,1%,0%
C=CCC[C@@H](Cc1ccc(F)cc1)C(=O)OC[C@@H](Cc1c[nH]c2ccccc12)NC(=O)[C@H](CC=C)CC(=O)NCCO,28µM*,-16%,u,-83%,u,u
O=C(Nc1cc(Cl)cc(Cl)c1)c1ccc(F)c(S(=O)(=O)N2CCc3ccccc32)c1,x,-27%,x,-76%,x,4µM*
CC1(Cc2ccc(Cl)cc2)C(=O)Nc2ccc(S(=O)(=O)NC3CCCCC3)cc21 (centres undefined),u,x,u,-65%,x,u
COCCCNC(=S)N1CCN(c2nc(-c3ccc(F)cc3)cs2)CC1,i,-1%,u,-30%,15µM*,u
Cc1cc(N2CCCCC2)nc2ccc(NC(=O)c3ccc(Br)o3)cc12,u,u,-29%,-28%,21µM*,-17%
C=C1C(=O)[C@]23C[C@H]1CC[C@H]2[C@]1(C)[C@@H](OC(C)=O)CC[C@@](C)(C(=O)O)[C@H]1C[C@@H]3O,x,x,3.2µM*,-79%,x,5.6µM*
COc1ccccc1C(NC(=O)C1CCN(CCOc2ccc3ccccc3c2)CC1)c1ccccn1 (centres undefined),u,x,u,-82%,x,14µM*
O=C1NC[C@H](Cc2ccccc2)N(C[C@@H]2CCCN2C[C@H](Cc2ccccc2)N2C[C@H](Cc3ccccc3)N(CC3CCCCC3)C(=O)C2=O)C1=O,x,x,u,-55%,x,18µM*
O=C1C(=O)N(CCN2CCOCC2)C(c2ccccc2F)/C1=C(\O)c1ccc(S(=O)(=O)N2CCOCC2)cc1 (centres undefined),i,-5%,-12%,-35%,-4%,-4%
O=C(NC1CCCCC1)C(CCc1ccccc1)N1CCc2ccccc2C1 (centres undefined),i,x,13%,-12%,x,10µM*
Cc1ccc(C2CC(=O)Nc3cc4c(cc32)OCCO4)cc1Br (centres undefined),i,-4%,-18%,-38%,18µM*,13µM*
